Common to all, as to assay: NCI-60 one-dose screen, 48 h (100 = growth as untreated, 0 = no growth, -100 = all killed)
Common to all, as to conditions: 10 µM unless noted

Assay [1] deals with SK-MEL-2 melanoma.
For assay [2], the system named is EKVX NSCLC.
Assay [3] deals with SN12C renal.
In assay [4] the test system is UO-31 renal.
Assay [5] deals with TK-10 renal.
The test system of assay [6] is ACHN renal.
Assay [7] concerns CAKI-1 renal.
The test system of assay [8] is A498 renal.
In assay [9] the test system is CCRF-CEM leukemia.
Assay [10] deals with SR leukemia.
The test system of assay [11] is RPMI-8226 leukemia.
For assay [12], the system named is OVCAR-8 ovarian.
The subject of assay [13] is OVCAR-5 ovarian.
Assay [14] concerns OVCAR-4 ovarian.
Assay [15] relates to SK-OV-3 ovarian.
Assay [16] concerns IGROV1 ovarian.
Assay [17] has as its system OVCAR-3 ovarian.
The test system of assay [18] is HS 578T breast.
Assay [19] relates to NCI/ADR-RES ovarian.

The structures appear in SMILES notation. About 83,000 compounds went through this panel and 20% of them were active in at least one assay; those are over-represented in the sample as a whole.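 Note: values are percent growth. 100 is the growth of untreated cells, values between 100 and 0 indicate rising inhibition; between -100 and 0 indicates cell death.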 A number with no mark means an inactive call. Active and inactive are the calls of the source. The calls were made as follows: active = growth percent below 10; inactive = the rest.

The record followed here is PubChem BioAssay (NCI).

With `CN(C)CC1C(=O)O[C@H]2[C@H]1CC/C(COC(=O)c1cc3ccccc3[nH]1)=C\CC[C@@]1(C)O[C@@H]21` (stereo partly specified), the growth in assay [1] was -55% (active); in assay [2] it was -27.4% (active); in assay [3] it was -22.1% (active); in assay [4] it was -92.7% (active); in [5] it was -89.2% (active); in assay [6], -82.4% (active). In addition, the growth is -14.4% (active) in assay [7]; 5.21% (active) in assay [8]; 1.08% (active) in assay [9]; -13.6% (active) in assay [10]; -15.7% (active) in assay [11]; -45.6% (active) in [12]. Also, the growth in assay [13] is -5.25% (active); in assay [14], -9.35% (active); in assay [15] it was 65.1%; in assay [16], -41.2% (active); in [17], -82.7% (active); in assay [18], -3.98% (active). Further, the growth in assay [19] is -30.8% (active).
`C#CCOc1nc(C)cc(C)c1C#N`: the growth is 111% in [1]; 97.1% in assay [2]; 104% in [3]; 86.5% in [4]; 95.9% in [5]; 99.7% in [6]. Further, the growth was 90.6% in [7]; 87.7% in [8]; 109% in assay [9]; 111% in assay [11]; 102% in [12]; 95.1% in [13]. Further, the growth is 100% in assay [14]; 101% in assay [15]; 102% in assay [16]; 110% in assay [17]; 101% in [18]; 103% in assay [19].
As for `CCN1C(=O)N(CC)C2Nn3c(s/c(=C\c4ccc(Cl)cc4Cl)c3=O)=NC21` (stereo unspecified), the growth is 71.2% in [1]; 68.8% in assay [2]; 43.3% in [3]; 53.5% in assay [4]; 15.8% in assay [5]; 37.6% in [6]. The growth is 36.9% in [7]; 21.4% in assay [8]; 41.7% in assay [9]; 47.2% in assay [11]; 36.1% in assay [12]; 54.5% in assay [13]. Moreover, the growth in [14] is 56.7%; in assay [15] it was 70.2%; in [16] it was 40.6%; in [17] it was 17.4%; in [18], 55.4%; in assay [19], 14.7%.
On to `COc1cc(N=Nc2ccc(N)cc2)c(OC)cc1N=Nc1ccccc1.[Cl][Zn][Cl]`, for which the growth in assay [1] was 112%; in assay [2], 103%; in assay [3] it was 102%; in [4] it was 53.1%; in assay [5], 140%; in [6], 91.1%. The growth in assay [7] is 75.1%; in assay [8], 116%; in [9], 106%; in assay [11], 90.9%; in [12] it was 98.8%; in [13], 96.4%. For the same molecule, the growth in assay [14] is 92.3%; in assay [15], 96.5%; in assay [16], 47.6%; in [17], 99.8%; in assay [18], 107%; in assay [19], 95.8%.
As for `COC(=O)[C@]12CC[C@@H](C)[C@H](C)[C@@H]1C1=CC[C@@H]3[C@@]4(C)C(C=O)=C[C@@](C)(CO)[C@@H]4[C@H](O)C[C@@]3(C)[C@]1(C)CC2`, the growth was -31.7% (active) in [1]; 7.75% (active) in assay [2]; 1.62% (active) in assay [3]; -31.5% (active) in assay [4]; -18.8% (active) in assay [5]; -81.6% (active) in assay [6]. In addition, the growth in assay [7] is -28.7% (active); in [8], -5.03% (active); in [9], 1.38% (active); in assay [10] it was -20.4% (active); in assay [11], -10.1% (active); in assay [12], -2.42% (active). The growth is -5.06% (active) in assay [14]; 3.19% (active) in assay [15]; 3.94% (active) in [16]; -91.9% (active) in assay [17]; -15.6% (active) in assay [18]; -10.2% (active) in [19].
As for `COc1cccc(-c2nn(-c3ccccc3)cc2-c2ccnc(NCCNC(=O)Nc3ccccc3)c2)c1`, the growth in assay [1] was 46.8%; in assay [2], 71.1%; in [3], 54%; in [4], 39%; in assay [5], 73.8%; in assay [6], 68.9%. The growth was 64.9% in [7]; 43.8% in assay [8]; 54.7% in assay [9]; 39.5% in assay [11]; 38% in [12]; 53.9% in [14]. In addition, the growth is 58% in assay [15]; 65.4% in [16]; 55.8% in [17]; 31.4% in assay [18]; 34.8% in assay [19].
Turning to `Cc1cc(NCc2cc(Nc3ccnc4cc(Cl)ccc34)ccc2F)nc(N2CCCC2)n1`, the growth in [1] is 93.5%; in assay [2], 17.3%; in assay [3] it was 35.8%; in assay [4], -50.9% (active); in assay [5], -35.8% (active); in assay [6], -69.2% (active). The growth was 71.5% in assay [7]; 59.2% in assay [8]; -22.5% (active) in assay [9]; -23.9% (active) in [10]; 2.5% (active) in [12]; 6.27% (active) in assay [13]. Moreover, the growth was -0.25% (active) in assay [14]; 51.1% in [15]; -2.2% (active) in assay [16]; -73.6% (active) in assay [17]; 56.8% in assay [18]; 12.7% in assay [19].
Regarding `COC(=O)[C@]12CC[C@@H](C)[C@H](C)[C@@H]1C1=CC[C@@H]3[C@@]4(C)C(C=O)=C[C@@](C)(COC(=O)/C=C/c5ccccc5)[C@@H]4[C@H](O)C[C@@]3(C)[C@]1(C)CC2`, the growth in [1] is -23.5% (active); in assay [2] it was 26.9%; in assay [3], 3.47% (active); in assay [4], 3.64% (active); in assay [5] it was 26%; in assay [6], -14.7% (active). The growth in assay [7] was 15%; in assay [8] it was 19.6%; in [9], 16.4%; in [10] it was -6.65% (active); in assay [11], 1.62% (active); in assay [12], 9.9% (active). Further, the growth is 21.4% in [14]; 18.6% in assay [15]; 23.9% in [16]; -75.9% (active) in assay [17]; -8.26% (active) in [18]; 17.9% in assay [19].
As for `O=S(=O)(Nc1cccc(Cl)c1)c1ccc(-c2cnc(C3CC3)o2)cc1`, the growth in assay [1] is 58.8%; in [2], 35.1%; in assay [3] it was 39.7%; in assay [4], 35.5%; in assay [5], 45.9%; in assay [6] it was 37.1%. The growth in [7] was 29.8%; in assay [8] it was -3.4% (active); in assay [9] it was 12.8%; in assay [11], 17.8%; in assay [12], 33.5%; in [13], 37.2%. Besides, the growth is 41.7% in assay [14]; 34.3% in assay [15]; 26.4% in [16]; 1.3% (active) in [18]; 18.9% in assay [19].
